The supplement of paper PMC8728848
Many of the other results were omitted from the sample, so the strongest signals are more common in it than they were.

How the values were obtained:
Assay in all cases: glycan array binding signal (z-score within array); higher = stronger binding
Conditions in all cases: glycan notation: IUPAC condensed, linker removed; mutation: R186S
[1] = biological target: Fuc(a1-2)Gal(b1-3)GalNAc(b1-4)[Neu5Ac(a2-3)]Gal(b1-4)Glc
Outline: (§1)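 The binding signal is a Z-score computed within each array. Data were drawn from 3228 arrays in the Consortium for Functional Glycomics database, restricted to those with a known protein sequence. Scores were averaged over arrays of the same protein sequence at different concentrations or buffers, and over linkers, and negative values can be taken as non-binding.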

[2] = biological target: Fuc(a1-2)Gal(b1-4)[Fuc(a1-3)]GlcNAc(b1-2)Man(a1-3)[Fuc(a1-2)Gal(b1-4)[Fuc(a1-3)]GlcNAc(b1-2)Man(a1-6)]Man(b1-4)GlcNAc(b1-4)GlcNAc
Outline: as §1

[3] = biological target: Fuc(a1-2)Gal(b1-4)[Fuc(a1-3)]GlcNAc(b1-3)Gal(b1-4)[Fuc(a1-3)]GlcNAc(b1-3)Gal(b1-4)[Fuc(a1-3)]GlcNAc
Outline: as §1

[4] = biological target: Fuc(a1-2)[Gal(a1-3)]Gal(b1-3)GlcNAc(b1-2)Man(a1-3)[Fuc(a1-2)[Gal(a1-3)]Gal(b1-3)GlcNAc(b1-2)Man(a1-6)]Man(b1-4)GlcNAc(b1-4)GlcNAc
Outline: as §1

[5] = biological target: Fuc(a1-2)[Gal(a1-3)]Gal(b1-4)GlcNAc(b1-2)Man(a1-3)[Fuc(a1-2)[Gal(a1-3)]Gal(b1-4)GlcNAc(b1-2)Man(a1-6)]Man(b1-4)GlcNAc(b1-4)GlcNAc
Outline: as §1

[6] = biological target: Fuc(a1-2)[GalNAc(a1-3)]Gal(b1-3)GlcNAc(b1-2)Man(a1-3)[Fuc(a1-2)[GalNAc(a1-3)]Gal(b1-3)GlcNAc(b1-2)Man(a1-6)]Man(b1-4)GlcNAc(b1-4)GlcNAc
Outline: as §1

[7] = biological target: Fuc(a1-3)[Gal(b1-4)]GlcNAc(b1-2)Man(a1-3)[Fuc(a1-3)[Gal(b1-4)]GlcNAc(b1-2)Man(a1-6)]Man(b1-4)GlcNAc(b1-4)GlcNAc
Outline: as §1

[8] = biological target: Fuc(b1-3)GlcNAc
Outline: as §1

[9] = biological target: Gal(a1-3)Gal(b1-4)[Fuc(a1-3)]GlcNAc(b1-2)Man(a1-3)[Gal(a1-3)Gal(b1-4)[Fuc(a1-3)]GlcNAc(b1-2)Man(a1-6)]Man(b1-4)GlcNAc(b1-4)GlcNAc
Outline: as §1

[10] = biological target: Gal(b1-3)GlcNAc(b1-3)GalNAc
Outline: as §1

[11] = biological target: Gal(b1-3)[Fuc(a1-4)]GlcNAc(b1-2)Man(a1-3)[Gal(b1-3)[Fuc(a1-4)]GlcNAc(b1-2)Man(a1-6)]Man(b1-4)GlcNAc(b1-4)GlcNAc
Outline: as §1

[12] = biological target: Gal(b1-3)[Neu5Ac(a2-6)]GalNAc
Outline: as §1

[13] = biological target: Gal(b1-4)GlcNAc(b1-2)Man(a1-3)[Gal(b1-4)GlcNAc(b1-2)Man(a1-6)]Man(b1-4)GlcNAc(b1-4)[Fuc(a1-6)]GlcNAc
Outline: as §1

[14] = biological target: Gal(b1-4)GlcNAc(b1-2)Man(a1-6)[Man(a1-3)]Man(b1-4)GlcNAc(b1-4)GlcNAc
Outline: as §1

[15] = biological target: Gal(b1-4)GlcNAc(b1-2)[Gal(b1-4)GlcNAc(b1-4)]Man(a1-3)[Gal(b1-4)GlcNAc(b1-2)Man(a1-6)]Man(b1-4)GlcNAc(b1-4)GlcNAc
Outline: as §1

[16] = biological target: Gal(b1-4)GlcNAc(b1-3)Gal(b1-3)GlcNAc
Outline: as §1

[17] = biological target: GalNAc(b1-4)GlcNAc(b1-2)Man(a1-3)[GalNAc(b1-4)GlcNAc(b1-2)Man(a1-6)]Man(b1-4)GlcNAc(b1-4)GlcNAc
Outline: as §1

[18] = biological target: Glc(a1-6)Glc(a1-6)Glc
Outline: as §1

[19] = biological target: GlcA(b1-6)Gal
Outline: as §1

[20] = biological target: GlcNAc(a1-4)Gal(b1-4)GlcNAc(b1-3)Gal(b1-4)Glc
Outline: as §1

[21] = biological target: GlcNAc(b1-2)Man(a1-3)[GlcNAc(b1-2)Man(a1-6)]Man(b1-4)GlcNAc(b1-4)[Fuc(a1-6)]GlcNAc
Outline: as §1

[22] = biological target: GlcNAc(b1-3)Gal
Outline: as §1

[23] = biological target: GlcNAc(b1-3)Gal(b1-4)Glc
Outline: as §1

[24] = biological target: GlcNAc(b1-6)Gal(b1-4)GlcNAc
Outline: as §1

[25] = biological target: GlcNAc(b1-6)GalNAc
Outline: as §1

[26] = biological target: Kdn(a2-3)Gal(b1-4)Glc
Outline: as §1

[27] = biological target: Kdn(a2-6)Gal(b1-4)GlcNAc
Outline: as §1

[28] = biological target: Man(a1-2)Man(a1-2)Man(a1-3)Man
Outline: as §1

[29] = biological target: Man(a1-2)Man(a1-3)Man
Outline: as §1

[30] = biological target: Neu5Ac(a2-3)Gal(b1-3)GalNAc(b1-3)Gal(a1-4)Gal(b1-4)Glc
Outline: as §1

[31] = biological target: Neu5Ac(a2-3)Gal(b1-3)[Neu5Ac(a2-3)Gal(b1-4)]GlcNAc
Outline: as §1

[32] = biological target: Neu5Ac(a2-3)Gal(b1-4)[Fuc(a1-3)]GlcNAc(b1-3)GalNAc
Outline: as §1

[33] = biological target: Neu5Ac(a2-3)GalNAc(b1-4)GlcNAc
Outline: as §1

[34] = biological target: Neu5Ac(a2-6)Gal(b1-4)GlcNAc(b1-2)Man(a1-3)[Gal(b1-4)GlcNAc(b1-2)Man(a1-6)]Man(b1-4)GlcNAc(b1-4)GlcNAc
Outline: as §1

[35] = biological target: Neu5Ac(a2-6)Gal(b1-4)GlcNAc(b1-2)Man(a1-3)[Neu5Ac(a2-6)Gal(b1-4)GlcNAc(b1-2)Man(a1-6)]Man(b1-4)GlcNAc(b1-4)GlcNAc
Outline: as §1

[36] = biological target: Neu5Ac(a2-6)Gal(b1-4)GlcNAc(b1-3)Gal(b1-3)GlcNAc
Outline: as §1

[37] = biological target: Neu5Ac(b2-6)Gal(b1-4)GlcNAc
Outline: as §1

[38] = biological target: Neu5Ac(b2-6)GalNAc
Outline: as §1

[39] = biological target: Neu5Ac9Ac(a2-3)Gal(b1-3)GlcNAc
Outline: as §1

B1: Gal 3 (Homo sapiens), P17931 (protein)
chain: MADNFSLHDALSGSGNPNPQGWPGAWGNQPAGAGGYPGASYPGAYPGQAPPGAYPGQAPPGAYHGAPGAYPGAPAPGVYPGPPSGPGAYPSSGQPSAPGAYPATGPYGAPAGPLIVPYNLPLPGGVVPRMLITILGTVKPNANILDFQRGNDVAFHFNPRFNENNRRVIVCNTKLDNNWGREESQSVFPFESGKPFKIQVLVEPDHFKVAVNDAHLLQYNHRVKKLNEISKLGISGDIDLTSASYTMI
- glycan array binding signal (z-score) [1]: -0.057
- glycan array binding signal (z-score) [2]: 0.064
- glycan array binding signal (z-score) [3]: -0.032
- glycan array binding signal (z-score) [4]: 19.8
- glycan array binding signal (z-score) [5]: 0.619
- glycan array binding signal (z-score) [6]: 0.242
- glycan array binding signal (z-score) [7]: 0.045
- glycan array binding signal (z-score) [8]: -0.041
- glycan array binding signal (z-score) [9]: -0.061
- glycan array binding signal (z-score) [10]: -0.079
- glycan array binding signal (z-score) [11]: 0.028
- glycan array binding signal (z-score) [12]: -0.068
- glycan array binding signal (z-score) [13]: -0.086
- glycan array binding signal (z-score) [14]: -0.047
- glycan array binding signal (z-score) [15]: -0.042
- glycan array binding signal (z-score) [16]: -0.007
- glycan array binding signal (z-score) [17]: -0.023
- glycan array binding signal (z-score) [18]: -0.051
- glycan array binding signal (z-score) [19]: -0.057
- glycan array binding signal (z-score) [20]: -0.057
- glycan array binding signal (z-score) [21]: -0.012
- glycan array binding signal (z-score) [22]: -0.059
- glycan array binding signal (z-score) [23]: -0.053
- glycan array binding signal (z-score) [24]: -0.076
- glycan array binding signal (z-score) [25]: -0.058
- glycan array binding signal (z-score) [26]: -0.004
- glycan array binding signal (z-score) [27]: -0.071
- glycan array binding signal (z-score) [28]: -0.067
- glycan array binding signal (z-score) [29]: -0.024
- glycan array binding signal (z-score) [30]: 0.003
- glycan array binding signal (z-score) [31]: -0.076
- glycan array binding signal (z-score) [32]: 0.182
- glycan array binding signal (z-score) [33]: -0.062
- glycan array binding signal (z-score) [34]: 0.028
- glycan array binding signal (z-score) [35]: -0.05
- glycan array binding signal (z-score) [36]: -0.061
- glycan array binding signal (z-score) [37]: -0.083
- glycan array binding signal (z-score) [38]: -0.023
- glycan array binding signal (z-score) [39]: -0.069
